A selection: hits, their analogues and other compounds. The true share with any hit is near 7.3%.
3T3 cytotox = cytotoxic compounds in NIH 3T3 cells; NIH 3T3 viability, CellTiter-Glo ATP luminescence, 48-72 h; Potency, µM (series often up to 96.7 µM), inactives show at the highest dose activity change, negative = cytotoxicity, hits mostly inhibitors; 94,000 tested, 4.3% active; AID 1345082; also: potency is read from the fitted curve at half-maximal effect; nearly all actives have a fitted effect of over 55% in size
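Cells were seeded at 400 per well, treated with pin-transferred compound, and kept 48 or 72 hr at 37 °C before CellTiter-Glo addition and luminescence imaging of cellular ATP.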
Luciferase inh = Photinus pyralis luciferase inhibition. P08659. purified P. pyralis luciferase, luminescence, biochemical. Potency, µM (titrated, usually from 115 µM), actives largely listed as inhibitors. 76,000 tested, 2.5% active; also: potency is read from the fitted curve at half-maximal effect; nearly all actives have a fitted effect of over 65% in size
Target sequence (P08659 whole entry, looked up): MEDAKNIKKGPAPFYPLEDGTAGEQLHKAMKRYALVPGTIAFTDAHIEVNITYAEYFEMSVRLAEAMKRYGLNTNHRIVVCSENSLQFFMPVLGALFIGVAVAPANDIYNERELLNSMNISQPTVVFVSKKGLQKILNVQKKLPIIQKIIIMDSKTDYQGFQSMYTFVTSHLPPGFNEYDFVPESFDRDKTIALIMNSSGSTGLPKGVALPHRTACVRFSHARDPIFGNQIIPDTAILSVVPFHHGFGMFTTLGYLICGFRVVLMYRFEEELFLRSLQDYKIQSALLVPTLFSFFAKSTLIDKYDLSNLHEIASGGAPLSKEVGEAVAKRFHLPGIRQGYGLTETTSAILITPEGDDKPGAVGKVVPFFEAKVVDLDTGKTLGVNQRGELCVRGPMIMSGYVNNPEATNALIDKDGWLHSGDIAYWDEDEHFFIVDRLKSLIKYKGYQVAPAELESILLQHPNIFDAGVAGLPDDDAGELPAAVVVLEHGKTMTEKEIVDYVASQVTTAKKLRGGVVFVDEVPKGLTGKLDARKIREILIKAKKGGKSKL
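Purified P. pyralis luciferase (10nM final) in 50mM Tris acetate pH 7.5, 10mM Mg acetate, 0.01% Tween-20, 0.05% BSA with 10uM D-luciferin and 10uM ATP. Compounds titrated qHTS. Luminescence imaged on CCD.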
IP6K1 inhibitor = inhibitors of human IP6K1; IP6K1 kinase, ADP-Glo luminescence, 2 h; stronger effect = lower value; activity change, % (series mostly up to about 58 µM); 140,000 tested, 0.81% active; in the data active = activity change below about -25%
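ADP-Glo luminescence measures ADP made by human IP6K1 during a 2 h RT reaction with ATP/IP6 (mix at 1.3 mM/130 uM); top library doses 57.5 and 19.1 uM final.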
SNCA expr inh = inhibitors of alpha-synuclein (SNCA) gene expression; HEK-293 SNCA-luciferase knock-in, luminescence, 24 h; Potency, µM (top dose mostly 57.2 µM), without a hit: at the highest dose activity change, negative = inhibition, most hits filed as inhibitors; 140,000 tested, 0.17% active; AID 1671194;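 also: potency is read from the fitted curve at half-maximal effect; plate controls were DMSO cells for no effect and cell-free wells for full effect; nearly all actives have a fitted effect of over 45% in size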
HEK cytotox = HEK 293 cell cytotoxicity. HEK 293 viability, ATP luminescence (CellTiter-Glo), 48-72 h. Potency, µM (doses to about 115 µM), without a hit: top-dose activity change, negative = cytotoxicity, most hits filed as inhibitors. 94,000 tested, 6.6% active; also: potency is read from the fitted curve at half-maximal effect; nearly all actives have a fitted effect of over 60% in size
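Viability of HEK 293 cells, plated at 250 cells/well, was judged by cellular ATP after compound treatment for 48 or 72 hr. Luminescence was imaged 10 min after CellTiter-Glo addition at room temperature.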
SNCA viab count = reduces viability of HEK-293 SNCA reporter cells; HEK-293-SNCA-luc viability, GF-AFC fluorescence, 24 h; Potency, µM (series often up to 57.1 µM), inactives show at the top dose activity change, negative = cytotoxicity, usual class: cytotoxic; 150,000 tested, 0.12% active; AID 1671193;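 also: potency is read from the fitted curve at half-maximal effect; 0% = DMSO-treated cells and -100% = medium-only wells without cells; nearly all actives have a fitted effect of over 30% in size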
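HEK-293-SNCA-luc cells (1500/well) plated 24 h, then exposed 24 h to a dilution series; GF-AFC added 30 min at 37C, fluorescence 405/540 nm; normalised to medium-only and DMSO wells, Hill fit.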
The depositor's hits bear a star; i = inactive; ? = inconclusive; . = no result shown; [ ] = dose if it differs, or a comment. Unless noted, calls follow the shape of the dose curve; as a rule, active = well fitted curve in the direction sought with a large enough effect; inconclusive = small, poorly fitted or top-dose-only effect, or another doubt; inactive = no such curve, though single readings can be large; an effect the other way counts as inactive or inconclusive. Unless noted, % is scaled to controls: 0 for no effect and ±100 for the full control effect.

SMILES	3T3 cytotox	Luciferase inh	IP6K1 inhibitor	SNCA expr inh	HEK cytotox	SNCA viab count
Cc1ccc(-c2cccc(CN3CCCC3C(=O)NCc3ccccc3Cl)c2)cc1Cl (centres undefined)	?	.	11	.	45µM*	.
Cc1cc(C)cc(-c2ccccc2CN)c1	?	.	-11	?	112µM*	0%[87.6 µM]
O=C(Cc1ccccc1)NCc1ccnc2[nH]ccc12	-5%[138 µM]	35µM*	-8	24%[87.6 µM]	-3%[172 µM]	3%[87.6 µM]
COc1ccc(CN2CC(C(C)(C)C)Oc3nc(C)ccc3C2=O)cc1 (centres undefined)	?	.	-12	19%[25.6 µM]	-19%[57.5 µM]	4%[23.9 µM]
Cc1noc(-c2ccc(OC(F)(F)F)cc2)c1C(=O)NCCC(c1ccccc1)c1ccccc1	?	i	0	27%	35µM*	18%
COc1ccc(CC(=O)NC2CCN(c3nccc(Nc4ccc(OC)cc4)n3)CC2)cc1	35µM*	.	-3	1%	40µM*	4%[12.5 µM]
COCC(=O)NC[C@@H]1C=C(C)[C@H](Cc2nc3ccc(C)cc3[nH]2)C[C@H]1C(C)C	50µM*	i	4	-37%[87.6 µM]	?	?
CCc1ccc(NC(=O)c2ccc(CN3C(=O)NC4(CCOCC4)C3=O)cc2)cc1	?	13µM*	13	40%	?	-10%
CCOC(=O)C(CC)Sc1c(CC)cnc2c1c(=O)n(C)c(=O)n2C (centres undefined)	.	.	-8	22%	.	3%
CC(C)c1ccc(CN2CCCC(O)(CN3CCSCC3)C2=O)cc1 (centres undefined)	?	i	-3	-12%	?	-3%
O=C(NC1CCCCCC1)c1ccc2oc(-c3ccncc3)nc2c1	-24%	.	4	12%	35µM*	1%
COc1ccc(-c2cc(N3CCCC(NC(=O)c4nccc5ccccc45)C3)n[nH]2)cc1 (centres undefined)	?	?	7	6%	?	-20%
CNC(=O)c1ccc(CNc2nc(CCN)nc3sc(C)c(C)c23)o1	?	i	2	3%	50µM*	-29%
O=C1COc2ccc(NCc3cccs3)nc2CN1CCOc1ccccc1	?	i	-13	-29%[87.6 µM]	89µM*	-25%[87.6 µM]
COc1ccccc1Cn1c(=O)c(C(=O)N2CCN(C(=O)c3ccc(F)cc3)CC2)nc2cccnc21	-24%	.	9	-3%	?	1%
COc1ccc(-c2ccc3c(c2)C(=O)N2CC[C@H](NC(=O)C4CCCC4)[C@H]2C(=O)N3)cc1	?	22µM*	-8	22%[87.6 µM]	-25%[172 µM]	0%[87.6 µM]
c1cc(Cn2ccc3c(N4CCOCC4)nc(-c4ccc5cn[nH]c5c4)cc32)ccn1	25µM*	i	-6	-23%[87.6 µM]	40µM*	0%[87.6 µM]
NCc1ccc(-c2cccc(C(F)(F)F)c2)cc1	32µM*	.	-9	?	32µM*	-19%[87.6 µM]
CCOC(=O)C1CCN(C(=O)c2cn3cc(-c4cccc(C(F)(F)F)c4)sc3n2)CC1	-30%	.	14	-22%	i	11%
COc1ccc(CNC(=O)[C@@H](C)C2CC[C@@]3(C)CC[C@H](NC(=O)c4cncnc4)[C@@H](C)[C@@H]3[C@H]2O)cc1OC (some centres undefined)	-29%	i	-2	-10%	?	-1%
CCCC1CN(C(=O)OC(C)(C)C)CCN1 (centres undefined)	i	.	-9	2%[87.6 µM]	i	1%[87.6 µM]
Cc1cccc(NC(=O)Cc2csc(COc3cccc(C)c3)n2)c1	.	.	-22	16%	.	4%
CN(C)c1ccc(CN2CCOC[C@H]2c2ncc(-c3ccc(F)cc3F)[nH]2)cc1	?	i	6	-12%[87.6 µM]	?	?
CCOc1ccccc1NC(=O)Nc1cccc(-c2ccc(N3CCCC3)nn2)c1	-25%	6.3µM*	-5	?	-22%	7%
